Most compounds without a hit are left out; they make up all but 6.5% or so of the library.
NADH enzymes: inhibition of NAD/NADH coupling enzymes, library profiling. AID 774. hit rate 0.02% among 65,000. coupled PK/LDH NADH assays, four targets. IC50, µM (titrated, usually from 10 µM);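 active = single-dose screening hits from any of four coupled enzyme assays that gave an IC50 when retested across doses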;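 note: the DPM-DC format reads NADH fluorescence rather than 340 nm absorbance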
Fluor 339 460: intrinsic fluorescence of library compounds, ex339/em460 – biochemical, MLSMR library, data from DPM-DC assay, artefact control, profiling panel; compound autofluorescence, ex339/em460 nm, NADH buffer; active compounds read high; 1 = no-compound wells, NADH background; fluorescence fold increase at 10 µM; hit rate 5.5% among 65,000; AID 709;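 active = at 10 µM, mean starting fluorescence two-fold or more over control wells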;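 note: signal is the first read of a kinetic run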
PMK inhibit: inhibitors of Streptococcus pneumoniae phosphomevalonate kinase. hit rate 0.49% among 65,000. purified PMK, PK/LDH-coupled NADH absorbance 340 nm. inhibition, % at 10 µM;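 active = top-ranked compounds by inhibition in the single 10 µM screen, taking a fixed number of the strongest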
DPM-DC inhibit: inhibitors of Streptococcus pneumoniae diphosphomevalonate decarboxylase; purified DPM-DC, PK/LDH coupled NADH fluorescence; AID 556; hit rate 0.49% among 65,000; calls only at 10 µM;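 active = the 320 compounds with the highest percent inhibition in the single-dose primary screen, excluding strongly autofluorescent ones, cut at about 32% in these data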;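 note: kinetic rate of NADH fluorescence loss reporting ADP formed by the decarboxylase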
Spn MK inh: inhibitors of Streptococcus pneumoniae mevalonate kinase | purified MK, PK/LDH-coupled NADH absorbance 340 nm | inhibition, % at 10 µM | hit rate 0.48% among 65,000 | AID 555;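 active = ranked among the strongest by inhibition in the single 10 µM screen, a fixed top-ranked set picked for dose follow-up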
A340 absorber: absorbance at 340 nm; compound absorbance at 340 nm, fold over control; fold change at 10 µM; 65,000 tested, under 10 active; AID 708;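 active = at 10 µM dose, initial 340 nm absorbance at least 2 fold that of control wells; inactive = change under 2 fold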;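 note: initial absorbance extrapolated from kinetic A340 decline of NADH oxidation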
Each line names hits and unclear results; the compound was inactive in the other large screens.

CCOc1ccccc1Oc1c(C)oc2c(CN3CCN(C)CC3)c(O)ccc2c1=O	Fluor 339 460 3.93 (not shown: DPM-DC inhibit)
C=CCn1c(=N)c(C(=O)NCCCOC)cc2c(=O)n3cccc(C)c3nc21	Fluor 339 460 2.3 (not shown: DPM-DC inhibit)
O/N=C(\Cc1cscn1)c1ccc(O)cc1O	none
Cc1cc(NCc2ccccc2)nc(-c2ccccc2O)n1	Fluor 339 460 2.2 (not shown: DPM-DC inhibit)
COc1cc(C(=O)Nc2cccc(-c3nc4ccccc4o3)c2C)cc(OC)c1OC	none
Cc1c(Cl)cccc1NC(=O)CCN1CCCC(C)C1 (configuration not stated)	none
CCOC(=O)CC1C(=O)NCCN1C(=O)Nc1ccccc1 (configuration not stated)	Spn MK inh 49
CCCCN(C)Cc1c(C)[nH]c2ccc(OCC)cc2c1=O	Fluor 339 460 2.1 (not shown: DPM-DC inhibit)
O=c1[nH]c(-c2ccccn2)nc2ccccc12	none
CC(C)(C)C(=O)/C(C#N)=c1\s/c(=C\c2ccncc2)c(=O)n1CCCN1CCOCC1	none
CCOc1ccccc1NC(=O)c1ccc(F)c(S(=O)(=O)N2CCC3(CC2)OCCO3)c1	none
CC(C)CCn1nnnc1C(c1ccc(F)cc1)N1CCC(C(N)=O)CC1 (configuration not stated)	none
CN(C)CCCNc1oc(-c2cccc(Cl)c2)nc1C#N	Fluor 339 460 3.9 (not shown: DPM-DC inhibit)
COc1ccc(CNC(=O)c2cc3c(=O)n4ccccc4nc3n(Cc3cccnc3)c2=N)cc1	none
COc1ccc(S(=O)(=O)N2CCN(C3CCCCCCC3)CC2)cc1	PMK inhibit 29
CSc1ccccc1NC(=O)c1cc(-c2cccs2)on1	Fluor 339 460 2.3
CN(C)c1oc(COc2ccc(F)cc2)nc1C#N	none
COc1ccc(-c2ccc(-c3noc(-c4ccccc4C)n3)c(OC)n2)cc1	Fluor 339 460 3.84 (not shown: DPM-DC inhibit)
O=C(c1ccccc1F)N1CCC(N2CCCCCC2)CC1	none
COC(=O)c1cc(OC)c(OC)cc1NC(=O)Cn1nnc(-c2ccccc2Cl)n1	none
CCOC(=O)c1ccc(NC(=O)N2CCN(Cc3cccc(F)c3)CC2)cc1	none
O=C(CSc1ccc2nnc(-c3cccnc3)n2n1)NCC1CCCO1 (configuration not stated)	none
O=c1nc(-c2ccccc2)c2cc(Cl)ccc2[nH]1	Fluor 339 460 3.07
CCOC(=O)Cc1c(C)nc2cc(-c3ccc(C)cc3)[nH]n2c1=O	none
O=C1CC(C(=O)Nc2ccc(O)c(C(=O)O)c2)C(c2ccccc2)O1 (configuration not stated)	Fluor 339 460 3.1 (not shown: DPM-DC inhibit)
COc1ccccc1-c1cc(C(F)(F)F)nc(S(=O)(=O)CCCC(=O)N2CCCCC2C)n1 (configuration not stated)	Fluor 339 460 3.4 (not shown: DPM-DC inhibit)
O=S(=O)(Cc1ccccc1)N1CCC(c2nc(-c3cccs3)no2)CC1	Fluor 339 460 3.1
CS(=O)CSc1nc2c(cc1C#N)CCCC2 (configuration not stated)	none
CCn1c(=N)n(CC(=O)C23CC4CC(CC(C4)C2)C3)c2ccccc21	none
COc1cc(OC)cc(C(=O)Nc2ccc(-c3nc4ccccc4o3)cc2)c1	Fluor 339 460 2.2 (not shown: DPM-DC inhibit)
CCn1c2c(c3cc(Cl)ccc31)CCCC2=O	none
COc1ccccc1-c1cc(C(F)(F)F)nc(N2CCCC2)n1	none
O=C(COCc1nc2ccccc2c(=O)[nH]1)NC1CCCC1	none
CS(=O)(=O)N(CC(=O)Nc1cccc(F)c1)Cc1ccccc1	none
Cc1noc(C)c1CSc1nc2ccccc2s1	DPM-DC inhibit active
O=C(c1c(Cl)nc2sccn12)N1CCN(c2cccc(Cl)c2)CC1	none
O=C(Nc1cccc2ccccc12)c1cnccn1	PMK inhibit 25.0
CCOc1ccccc1NC(=O)N1CCCC1C(=O)Nc1ccc(-n2cnnn2)c(C)c1 (configuration not stated)	none
COc1cc(-c2nnc(SCC#CCO)o2)cc(OC)c1OC	none
COC(=O)c1cc2c(=O)n3cccc(C)c3nc2n(Cc2cccnc2)c1=N	Fluor 339 460 2.27 (not shown: DPM-DC inhibit)
COc1ccc2[nH]c(=O)c(CN(C)C(=O)COc3ccccc3)cc2c1	Fluor 339 460 3.35 (not shown: DPM-DC inhibit)
COc1ccc(-c2csc(N3CCN(C(=O)c4ccco4)CC3)n2)cc1	none
Cc1ccc(C2C(C(=O)c3sc(C)nc3C)=C(O)C(=O)N2CCCN(C)C)o1 (configuration not stated)	none
Nc1ccccc1-c1nc2ccccc2[nH]1	Fluor 339 460 3.8 (not shown: DPM-DC inhibit)
O=c1c2ccccc2sn1-c1cc(S(=O)(=O)N2CCOCC2)ccc1N1CCOCC1	DPM-DC inhibit active, Spn MK inh 95
Cc1nc(N2CCOCC2)c(C#N)c2c1COC(C)(C)C2	Fluor 339 460 2.29 (not shown: DPM-DC inhibit)
COc1ccc2nc(NC(=O)c3ccc4ncsc4c3)sc2c1	Fluor 339 460 2.2 (not shown: DPM-DC inhibit)
OCCCc1nc2n(n1)C(c1ccccc1)C=C(c1ccccc1)N2 (configuration not stated)	none
CCCCCCC(=O)N1CCN(c2cc3c(cc2F)c(=O)c(C(=O)O)cn3CC)CC1	none
CCCCn1nc(NC(=O)c2cccs2)c2cc3ccccc3nc21	Fluor 339 460 2.24 (not shown: DPM-DC inhibit)
COc1cccc(-c2nc(NCC3CCCO3)c3ccccc3n2)c1O (configuration not stated)	none
Cc1cc(-n2c(C)cc(C(=O)COc3ccc4ccc(=O)oc4c3)c2C)no1	Fluor 339 460 4.2 (not shown: DPM-DC inhibit)
O=C1CC(C(=O)Nc2nccs2)C(c2ccccc2)O1 (configuration not stated)	none
COC(=O)C1=CNC=C(C(=O)OC)C1c1ccc(C(=O)OC)cc1	Fluor 339 460 2.1 (not shown: DPM-DC inhibit)
COc1ccccc1-n1c(SCC(=O)Nc2ccccc2C)nc(O)cc1=O	none
COc1c2c(nc3occc13)C(CCC(C)(C)O)(OC)C(O)CC2 (configuration not stated)	none (no result: Spn MK inh)
CCc1nc2c(c(=O)[nH]1)C1(CCCC1)Cc1ccccc1-2	none
O=C(CC(C(=O)N1CCc2ccccc21)n1ccnc1)N1CCc2ccccc2C1 (configuration not stated)	none
Cc1ccc(S(=O)(=O)NCCSc2nnnn2C)cc1	none
COc1cc2cc(C(c3nnnn3Cc3ccc(F)cc3)N3CCCCCC3)c(=O)[nH]c2cc1OC (configuration not stated)	Fluor 339 460 2.1
c1ccc(-n2nc3c(ccc4cnnc43)[nH]2)cc1	Fluor 339 460 4 (not shown: DPM-DC inhibit)
c1ccc(-c2oc3ncnc(NCCCn4ccnc4)c3c2-c2ccccc2)cc1	Fluor 339 460 3.7 (not shown: DPM-DC inhibit)
O=C1NC(Nc2nccs2)(C(F)(F)F)C(=O)N1CCc1ccccc1 (configuration not stated)	none
O=C(Nc1ccc(Cl)cc1C(=O)Nc1ccc(Br)cn1)c1ccco1	Fluor 339 460 2.27
COc1ccc(C2C=C(c3ccccc3)Nc3nc(CCCO)nn32)cc1 (configuration not stated)	Fluor 339 460 4.9 (not shown: DPM-DC inhibit)
CCOC(=O)c1cc(-c2cccs2)nc2onc(C)c12	Fluor 339 460 4.83 (not shown: DPM-DC inhibit)

Bioassay records: PubChem BioAssay, SRMLSC
